Drawing on PubChem BioAssay (NCI), this text covers growth for 40 compounds.

This is part of a sample that, as a whole, favours compounds with a hit. Of some 83,000 tested, about 20% had one in any assay.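 How to read the values: 0–100, growth inhibition (40 = 60% inhibited); 0, no net growth; -100 to 0, cell death (-40 = 40% of starting cells died; -100 = all dead).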 Unmarked numbers belong to inactive results. The source made the active and inactive calls.

This test has as its system IGROV1 ovarian. As to the kind of experiment: NCI-60 one-dose screen, 48 h (100 = growth as untreated, 0 = no growth, -100 = all killed). The settings on record: 10 µM unless noted. As to the method:
Growth inhibition of the IGROV1 human tumor cell line is measured as a screen for anti-cancer activity. Cells are grown in 96 well plates and exposed to the test compound for 48 hours. Compounds are tested at a single concentration, which is 10^-5 M for most compounds. The reported endpoint is percent growth (GI% or GIPRCNT), where numbers from 0 - 100% represent growth inhibition, and numbers from -100% - 0 represent cell death. For example, a value of 40 represents 60% growth inhibition. A value of 0 means no net growth occurred over the course of the experiment. A value of -40 indicates 40% of cells at the beginning of the experiment died by the end of the experiment. A value of -100 means all cells are dead at the end of the experiment.
NCI-60 Human Tumor Cell Lines Screen was performed using the standard one-dose NCI protocol, which is described in more detail at https://dtp.cancer.gov/discovery_development/nci-60/default.htm.
Compounds with GIPRCNT values below 10 were considered active. Activity score was based on GIPRCNT using the following formula: […]
Score is 0 for GIPRCNT values of 100 or above, 50 for GIPRCNT values of 0, and 100 for GIPRCNT values of -100.
As to `Cn1cc(-c2ccc3cc(-c4ccc(CC(=O)Nc5cc(C(C)(C)C)nn5C)cc4)cnc3c2)cn1`, the growth was -1.22% (active).

As to `O=C1c2cccc3cccc(c23)C(=O)N1N1C(=O)c2cccc3c(NC4CCCCC4)ccc(c23)C1=O`, the growth is 102%. The result for `COc1cc2oc(-c3ccc(O)cc3)cc(=O)c2c(O)c1-c1c(OC)cc(O)c2c(=O)cc(-c3ccc(O)cc3)oc12` reads 16.7%. Regarding `Nc1nc2ccccc2c2c(=O)c3cc(F)ccc3sc12`, the growth was 103%. For `NC1=NC(c2cccc(Br)c2)c2sc3ccc(Cl)cc3c2N1` (stereo not given), the growth is 77%. As for `CCOC(=O)c1c(C)nc2c(c1N)CC(=O)N2Cc1ccc(F)cc1`, the growth was 104%.

For `O=c1[nH][n+](-c2ccc(Br)cc2)no1`, the growth is 62.1%.

As to `C[C@]12CC[C@@H]3c4cc(OC(F)F)c(OS(N)(=O)=O)cc4CC[C@H]3[C@@H]1CC[C@@H]2OS(N)(=O)=O`, the growth is 47.6%. The result for `CCOC(=O)c1cn2ncnc(Oc3ccc(NC(=O)NCCN4CCOCC4)c(Cl)c3)c2c1C` reads 101%.

In the case of `O=c1n(Cc2ccc3ccccc3c2)ccn1Cc1ccc2ccccc2c1`, the growth was 91.6%. As for `N/C(=N\c1nc2ccccc2s1)NC(=O)Nc1cccc2ccccc12`, the growth was 33.6%. The result for `COc1ccn2c(C(C)=O)cc(C(=O)c3ccc4c(c3)Sc3ccccc3N4)c2c1` reads 34.9%; that for `C=C1CC[C@H](C(C)C)[C@@H]2[C@H]1[C@H]1CC(=C)[C@@H](O)CC[C@@](C)(O)[C@@H]2O1`, 107%. With `COc1ccc(C2C(N)=NNC2c2cccc(O)c2)cc1` (stereo not given), the growth was 90.6%. As for `COc1cc(C(=O)N/N=C/c2cc3cc(OCc4ccccc4)ccc3nc2OC)cc(OC)c1OC`, the growth was 111%.

As to `Cc1ccc(-c2nc(N3CCN(CC(=O)Nc4ccc(Cl)c(C(F)(F)F)c4)CC3)c3ccccc3n2)cc1`, the growth was 99.8%. With `Cc1ccc2c(-c3cc(-c4ccccc4)nc(N)c3C#N)cc(=O)oc2c1`, the growth was 110%. With `Cc1ccc2sc3c(NCCN)nc4ccccc4c3c(=O)c2c1`, the growth is 72.4%. The result for `N#C/C(=C\c1ccc(F)cc1)n1nc2cccc(F)c2n1` reads 73.1%; that for `Cn1cc(C(=O)c2nc(-c3cn(C)c4ccc(F)cc34)no2)c2cc(F)ccc21`, 77.8%; that for `CCOC(=O)c1[nH]c(C)c(C(=O)OCc2ccccc2C#N)c1C`, 44.6%. The result for `CC1=C([Se]CC(OC(=O)[C@@H](CSSC(C)(C)C)NC(=O)OC(C)(C)C)C(=O)NC(C)(C)C)C(=O)c2ccccc2C1=O` (stereo not given in full) reads 8.36% (active). `CC(=O)CC[C@H]1C(=O)N[C@@H](C(C)C)C(=O)N[C@@H](Cc2cc(O)cc(F)c2)C(=O)N2CCC[C@H](N2)C(=O)O[C@H](/C(C)=C/C=C/C(=O)OC(C)(C)C)C/C=C/C=C/[C@H](O)[C@H](C)[C@H]1O`: the growth was 43.8%.

`c1ccc2cc(C[n+]3ccn(CCCCCCCCCCCCn4cc[n+](Cc5ccc6ccccc6c5)c4)c3)ccc2c1`: the growth was -73.8% (active). In the case of `CCn1cnc2c1c(=O)[nH]c(=O)n2CC1CCC(CNS(=O)(=O)c2ccc(OC3CCOCC3)c(F)c2)CC1` (stereo not given), the growth was 62.6%. In the case of `CNCCCNc1nc2ccccc2c2c(=O)c3cc(F)ccc3sc12`, the growth was 41.4%. For `NCCNc1nc2ccccc2c2c(=O)c3cc(F)ccc3sc12`, the growth is 70.9%. `CN(C)c1ccc2nc3ccc(=[N+](C)C)c([N+](=O)[O-])c-3sc2c1`: the growth was 20%. For the compound `CCOC(=O)c1c(C)oc2ncnc(N3CCN(C(=O)COc4ccc(C(C)(C)C)cc4)CC3)c12`, the growth was 73.7%. As for `COc1ccc(-c2conc2-c2ccccc2)cc1`, the growth is 26.2%. In the case of `COc1ccc(CNC(=O)[C@H](O)[C@@H](N)Cc2ccccc2)cc1`, the growth was 109%.

Regarding `COc1ccc(/C=C/c2c(C(=O)/C=C/c3ccc(Cl)cc3)c(C)nc3ccccc23)cc1`, the growth was 13.6%. As for `O=C(O)CCC(=O)Nc1nnc(-c2ccccc2)s1`, the growth was 112%. The result for `CS(=O)(=O)N(c1cc(-c2ccc3ncnc(Nc4ccc(F)c(Cl)c4)c3c2)cnc1Cl)S(C)(=O)=O` reads -22.3% (active); that for `Cc1nn(-c2ccccc2)c2c1N=c1s/c(=C\c3ccc(C(F)(F)F)cc3)c(=O)n1CN2`, 68.3%; that for `Cc1cc(-c2cc(C)c(N)cc2C)c(C)cc1N`, 109%. Regarding `CCOC(=O)NCCc1ccccc1`, the growth was 85.3%. Consider `Cc1ccccc1C(=O)NN`, for which the growth was 85.8%. The result for `C[C@H]1[C@H]2[C@H]3CC[C@@H]4[C@@]5(C)CC[C@H](O)C(C)(C)[C@@H]5CC[C@@]4(C)[C@]3(C)CC[C@]23CO[C@]1(C)[C@@H](C(=O)/C=C\c1cccnc1)C3` reads 80.6%; that for `Cc1cccc(NCc2cn(-c3ccc(C(=O)O)cc3)nc2-c2ccc(C(=O)O)cc2)n1`, 105%.
